The list is not random: actives were taken first. Their share in the collection is about 9.9%.
SW480 rereplic – DNA re-replication induction in SW480 cells; SW480 DNA re-replication, Hoechst DNA content imaging, 48 h; Potency, µM (doses to about 46.1 µM), for the others: at the highest dose re-replication activation, hits mostly activators; 340,000 tested, 1.8% active; AID 624297; note: potency is the fitted concentration of half-maximal effect; % of control where 0% means no effect; nearly all actives have a fitted effect of over 55% in size
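Image-based read-out: total Hoechst fluorescence of nuclei (405 nm excitation, 500-530 nm emission), with hits raising the fraction of high-intensity nuclei. SW480 colon cells incubated 48 hr with compounds at 37 C.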
IL-1B inflam inh – blocks inflammasome-driven IL-1 beta release | THP-1 LPS/ATP IL-1B secretion, AlphaLISA, 16 h; stronger effect = lower value | activity change, % at 57.5 µM | 360,000 tested, 4.7% active | AID 743279; in the data active = activity change below about -50%; inconclusive = mostly about -30% to -49%; note: % is set by controls: 0 for no effect and ±100 for the full control effect
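THP-1 cells pretreated 1 hr with compounds (up to 57.5 uM final), then stimulated with LPS (250 ng/mL final) plus ATP (1.25 mM final); secreted IL-1B measured by AlphaLISA after 16 hr, decreased signal indicating inhibition.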
KB-3-1 tox – kills parental KB-3-1 adenocarcinoma cells; AID 1347075; KB-3-1 viability, CellTiter-Glo ATP luminescence, 72 h; 400,000 tested, 1.4% active; Potency, µM (doses to about 46.1 µM), actives largely listed as cytotoxic; note: potency is the fitted concentration of half-maximal effect; % is set by controls: 0 for no effect and ±100 for the full control effect; nearly all actives have a fitted effect of over 60% in size
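KB-3-1 cells, DMEM (no phenol red) + 10% FBS; compound by pin transfer, 72 h, 37 °C. Readout: CellTiter-Glo luminescence after 10 min. Data normalized, curve-fitted.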
KB-V1 cytotox – kills drug-selected multidrug resistant KB-V1 cells. 400,000 tested, 3.4% active. Potency, µM (highest dose often 46.1 µM), actives largely listed as cytotoxic. KB-V1 MDR cells viability, CellTiter-Glo, 72 h; note: potency is the fitted concentration of half-maximal effect; % is set by controls: 0 for no effect and ±100 for the full control effect; nearly all actives have a fitted effect of over 60% in size
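Cytotoxicity toward P-gp-expressing KB-V1 cells was determined as loss of CellTiter-Glo luminescence after 72 h at 37 degrees C. Compounds were tested in quantitative HTS format across a concentration range, with curves fitted to normalized data.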
MCF10A rerep – induces DNA re-replication in MCF 10a normal breast cells; MCF 10A DNA re-replication, Hoechst nuclear intensity, 48 h; Potency, µM (highest dose often 46.1 µM), without a hit: at the top dose activity, positive = re-replication, actives largely listed as activators; 350,000 tested, 2.9% active; AID 624296; note: potency is the fitted concentration of half-maximal effect; % of control where 0% means no effect; nearly all actives have a fitted effect of over 50% in size
The depositor's hits bear a star; i = inactive; ? = inconclusive; · = not tested or not shown; [ ] = remark or other dose. Unless noted, calls come from the whole dose curve; as a rule, active = well fitted curve in the direction sought with a large enough effect; inconclusive = small, poorly fitted or top-dose-only effect, or another doubt; inactive = no such curve, though single readings can be large; an effect the other way counts as inactive or inconclusive.

SMILES	SW480 rereplic	IL-1B inflam inh	KB-3-1 tox	KB-V1 cytotox	MCF10A rerep
O=c1[nH]c(/C=C/c2ccc(OC(F)F)cc2)nc2c1cnn2-c1ccccc1	9.2µM*	-56*	i	i	15µM*
COc1ccc(CNC(=O)C(C)Sc2nc3ccccc3c(=O)n2CC2CCCO2)cc1 (stereo not drawn)	-3%	-3	i	5.8µM*	-2%
O=C(NCC1CCCO1)c1cc2ccccc2o1 (stereo not drawn)	5%	18	i	i	1%
S=C(NCc1ccco1)Nc1ccc(Cl)cc1	5%	-9	i	i	0%
C=CS(=O)(=O)N(Cc1ccccc1Br)[C@H](CO)Cc1ccccc1	?	-108*	?	?	16µM*
CCOC(=O)c1ccc(NC(=O)Cn2ncc(Cl)c(Cl)c2=O)cc1	2.6µM*	-100*	?	?	2.6µM*
O=C(CSc1nnnn1C1CC2C=CC1C2)Nc1ccc(C(=O)O)cc1 (stereo not drawn)	2%	5	i	i	-2%
CCOCC(O)COc1ccc(NC(=O)CC[S+](C)C)cc1 (stereo not drawn)	-1%	·	·	·	9%
CCCCC(=O)Nc1c2c(nn1-c1cccc(C)c1C)CS(=O)(=O)C2	-18%	6	i	i	-5%
O=C(Nc1cccnc1)C1(F)C(F)(F)C(F)(F)C(F)(F)C(F)(F)C1(F)F	-4%	-67*	i	i	14%
Cc1sc2ncnc(SCC(=O)NNC(=O)COc3cccc4ccccc34)c2c1C	?	14	?	?	23µM*
CCC1=NN2C(=N)/C(=C/c3cc(C)n(Cc4ccccc4)c3C)C(=O)N=C2S1	-2%	10	i	i	?
NC(Cc1ccc(Cl)cc1)c1csc(Nc2ccc(C(=O)c3ccccc3)cc2)n1 (stereo not drawn)	·	0	?	?	·
COc1ccc(-c2nc(C)c(CCNS(=O)(=O)c3cc(C)c(C)cc3C)s2)cc1	·	·	?	18µM*	·
Cc1sc(NC(=O)CSC2=NCCS2)nc1-c1ccccc1	0%	-97*	i	i	8.9µM*
COc1ccc(NC(=O)Cc2csc(NC(=O)Nc3ccccc3OC)n2)c(OC)c1	1%	-5	i	?	6%
COc1ccc(C2C(C#N)=C(N)Oc3c2ccc2cccnc32)cc1OC (stereo not drawn)	1.6µM*	-10	2.6µM*	i	4.6µM*
COc1cccc(C2c3[nH]c4ccccc4c3CCN2C(=O)c2ccccc2F)c1OC (stereo not drawn)	5%	?	i	i	-10%
COC(=O)c1cccc(NC(=O)CCNC(=O)c2ccco2)c1	-1%	-101*	i	i	1%
C/C(=C/c1ccccc1)C(=O)N1CCN(c2ccc(F)cc2)CC1	-21%	-11	i	?	-1%
CN(Cc1ccccc1)c1nc2c(c(=O)n(C)c(=O)n2C)n1CCCc1ccccc1	-2%	11	i	i	26µM*
CC(=O)OCCc1c2ccccc2c(CCCN(C)C)c2ccccc12	?	-4	i	i	18µM*
COc1ccc(NC(=O)NNC(=O)C(C)Oc2ccc3ccccc3c2)cc1 (stereo not drawn)	3%	-8	i	i	5%
Cc1ccc(C)c(C(=O)CCC(=O)Nc2ccc(N3CCN(C)CC3)cc2C)c1	119%	-10	i	?	?
COc1cccc(NC(=O)Cn2cc(C=O)c3ccccc32)c1	2%	36	i	?	3%
SMILES	SW480 rereplic	IL-1B inflam inh	KB-3-1 tox	KB-V1 cytotox	MCF10A rerep
Cc1cccc(COc2ccc(/C=N/NC(=O)c3nnn(-c4nonc4N)c3CN3CCCCC3)cc2)c1	-24%	-9	i	?	16µM*
O=C(/C=C/c1ccc(-c2ccccc2[N+](=O)[O-])o1)c1ccc(F)cc1	-6%	-99*	i	i	-4%
Cc1cccc(-n2c(=O)c3c(c4cc(C)ccc4n3C)n(Cc3ccccc3F)c2=O)c1	·	·	i	i	·
CCOC(=O)c1cc(NC(=O)c2ccc(F)cc2)c(=O)n2c1oc1ccc(Cl)cc12	·	·	i	i	·
O=C(Nc1ccc(C#Cc2ccccc2)cc1)C1CC1	18%	?	i	15µM*	20%
CC(C)NC(=O)c1ccc2c(c1)N(Cc1ccccc1)C(=O)C(C)(C)O2	2%	-52*	i	i	12%
CCOc1ccc2nc(N3CCCC(C(=O)NCCCN4C(C)CCCC4C)C3)sc2c1 (stereo not drawn)	?	-70*	i	i	?
COc1ccc(N2CCOCC2)c(NC(=O)c2ccc3c(c2)OCO3)c1	-3%	-9	i	i	2%
COc1cccc(Cn2c(C(C)n3c(-c4cnccn4)nc4ccccc43)nc3ccccc32)c1 (stereo not drawn)	·	?	?	16µM*	·
COc1ccc(C)cc1NC(=O)CSc1nnc(-c2ccc(Br)cc2)o1	20%	-29	i	i	13µM*
CSc1nn(Cc2ccc(C)cc2)c(N)c1S(=O)(=O)c1ccccc1	·	·	i	i	·
O=C(Nc1ccc2c(c1)CCC2)c1ccccc1	0%	-2	i	?	13%
COc1cccc(C=O)c1OCCN1C(=O)c2ccccc2C1=O	-6%	0	i	i	3%
O=S(=O)(c1cccc2ccccc12)N1CCSC1	-5%	24	i	i	1%
COCCOC(=O)c1c(C)oc2ccc(NS(=O)(=O)c3ccc(F)cc3)cc12	-1%	0	i	5.2µM*	1%
C=CCNC(=S)NNC(=O)c1cccn(Cc2ccc(Cl)cc2Cl)c1=O	-13%	14	i	23µM*	5%
CCn1c(=O)c2[nH]c(SC)nc2n(CC)c1=O	·	12	i	i	·
Cc1ccc(-n2nc3c(=O)n(C(C)C(=O)NCc4ccccc4C)nc(C)c3c2C)cc1 (stereo not drawn)	·	·	15µM*	i	·
COc1cc(NC(=O)c2ccc(C)cc2)ccc1NC(=O)c1cc2ccccc2o1	3%	25	i	i	24%
Cc1ccc(-n2nc(C(=O)N3CCCCC3)c(=O)n(C)c2=O)cc1	·	·	i	i	·
CC(C)c1ccc(-c2c(C#N)c(N)nc(SCC(=O)N3CCCCC3)c2C#N)cc1	?	48	?	?	7.3µM*
O=C(Nc1cc(=O)c2ccccc2o1)N1CCCCC1	15%	2	i	12µM*	?
CCCn1nnnc1-c1ccc(Cl)cc1	-7%	7	i	i	0%
COc1ccc(/C=C/c2nc3cc(-c4ccccc4)ccc3o2)cc1O	18µM*	-18	?	?	5.8µM*
CC(CCO)Nc1nc2c(c(=O)n(C)c(=O)n2C)n1Cc1ccc(Br)cc1 (stereo not drawn)	·	·	i	i	·

Source: PubChem BioAssay
